Reference: PubChem BioAssay AID2284354 (EPA ToxCast)
Inconclusive results are not listed. Activity calls are given as the source filed them. How the source made its calls: active means hit-call score of the fitted dose curve at least 0.9, where 1 is the maximum; inconclusive means response in the unintended direction; inactive means score below 0.9.

Biological target: human Retinoid X Receptor beta (RXRb), RXRB (gene 6257) (UniProt P28702)
Assay: ATG_hRXRb_EcoTox2: Attagene TRANS-FACTORIAL EcoTox-2 HepG2 Assay for human Retinoid X Receptor beta (RXRb)
Experimental: ATG_EcoTox2 is a cell-based, multiplexed assay created by modifying the existing Attagene TRANS-FACTORIAL system to include a panel of nuclear receptors from some or all the following species: human (Homo sapiens), african clawed frog (Xenopus laevis), rainbow trout (Oncorhynchus mykiss), japanese medaka (Oryzias latipes), and zebrafish (Danio rerio). The ECOTOX2-FACTORIAL format uses HepG2, a human liver cell line, with measurements taken at 24 hours after chemical dosing in a 24-well plate. ATG_hRXRb_EcoTox2 is one of 29 assay components calculated in the ATG_EcoTox2 assay. It is designed to make measurements of mRNA induction, a form of inducible reporter, as detected with fluorescence intensity signals by Reverse transcription polymerase chain reaction (RT-PCR) and Capillary electrophoresis technology.The assay endpoint ATG_hRXRb_EcoTox2 was analyzed in the positive analysis fitting direction relative to DMSO as the negative control and baseline of activity. Using a type of inducible reporter, measures of mRNA for gain-of-signal activity can be used to understand the reporter gene at the transcription factor-level as they relate to the gene RXRb. Furthermore, this assay endpoint can be referred to as a primary readout, because this assay has produced multiple assay endpoints where this one serves a reporter gene function. To generalize the intended target to other relatable targets, this assay endpoint is annotated to the nuclear receptor intended target family, where the subfamily is non-steroidal.
Human liver HepG2 cells are transiently transfected with multiple reporter transcription units (MRTUs) in 6-well plates using FuGene 6 reagent (Roche; 3 ml FuGene/1 mg DNA). The MRTU constructs are regulated by a cis-regulating element (promoter). Each RTU expresses a GAL4-UAS that regulates the transcription of a nearby target reporter gene sequence. A major difference between the CIS and TRANS system is that in CIS activities of endogenous TFs are measured, whereas the TRANS assay evaluates changes in activities of exogenous, chimeric NR-Gal4 proteins. […] At the end of 24 hour incubation, total RNA was isolated using TriZol reagent (Invitrogen). The isolated RNA is then reverse-transcribed using oligo(dT) primer and Mo-MLV reverse transcriptase (Invitrogen) with DNAse I (Ambion) treatment for 30 min. The one-tenth of the produced cDNA was amplified by PCR using Taq DNA polymerase (Invitrogen) and two reporter sequence-specific primers. […] The fragments were purified using Qiaquick PCR columns (Qiagen), analyzed on an ABI 3130xL genetic analyzer (Applied Biosystems) with peak positions identified by using a set of X-rhodamine (ROX)-labeled MapMarker1000 molecular weight standards (BioVentures). […]

Chain of human Retinoid X Receptor beta (RXRb), RXRB (gene 6257) (P28702 whole entry, looked up): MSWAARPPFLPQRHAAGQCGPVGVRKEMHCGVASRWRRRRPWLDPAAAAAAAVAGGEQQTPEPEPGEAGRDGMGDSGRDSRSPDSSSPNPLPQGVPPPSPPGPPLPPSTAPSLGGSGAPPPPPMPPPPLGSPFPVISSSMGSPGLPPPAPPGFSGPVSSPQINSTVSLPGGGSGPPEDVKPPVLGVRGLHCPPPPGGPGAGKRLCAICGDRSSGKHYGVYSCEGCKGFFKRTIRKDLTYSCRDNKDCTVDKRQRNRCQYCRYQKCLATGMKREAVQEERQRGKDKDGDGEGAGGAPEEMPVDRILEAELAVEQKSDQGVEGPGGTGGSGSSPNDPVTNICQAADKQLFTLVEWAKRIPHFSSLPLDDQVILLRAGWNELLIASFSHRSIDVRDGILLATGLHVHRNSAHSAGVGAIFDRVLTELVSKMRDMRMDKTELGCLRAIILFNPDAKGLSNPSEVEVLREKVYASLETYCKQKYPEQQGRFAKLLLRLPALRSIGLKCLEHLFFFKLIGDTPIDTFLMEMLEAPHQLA

Row | Compound | AC50 | outcome
1 | CCCCOCN(C(=O)CCl)c1c(CC)cccc1CC | 36.6 µM (active) | 
2 | O=S(=O)(O)C(F)(F)C(F)(F)C(F)(F)C(F)(F)C(F)(F)C(F)(F)F |  | inactive
3 | [Cl][Sn]([c]1ccccc1)([c]1ccccc1)[c]1ccccc1 | 0.041 µM (active) | 
4 | O=C(O)C(F)(F)C(F)(F)C(F)(F)C(F)(F)C(F)(F)C(F)(F)C(F)(F)F | 29 µM (active) | 
